Assay outcomes deposited in PubChem BioAssay by Buhrlage Lab, Dana-Farber Cancer Institute and Novartis Institutes for BioMedical Research (Cambridge, Mass).
USP30 inh – human USP30 deubiquitinase inhibition; Q70CQ3; purified USP30, Ub-rhodamine cleavage fluorescence; inhibition, % at 25 µM; hit rate 5.3% among 47,000; AID 1645860
USP28 block – inhibitors of human USP28 deubiquitinase. Q96RU2. purified USP28, Ub-rhodamine cleavage fluorescence, 30 min. inhibition, % at 25 µM. hit rate 3% among 47,000. AID 1645857
USP17 block – inhibitors of human USP17 deubiquitinase; A8MUK1; purified USP17, Ub-rhodamine cleavage fluorescence, 3 h; inhibition, % at 50 µM; hit rate 6.5% among 47,000; AID 1645855
USP8 block – blocks human USP8 ubiquitin-rhodamine cleavage. P40818. purified USP8, Ub-rhodamine cleavage fluorescence, 30 min. inhibition, % at 20 µM. hit rate 4.2% among 47,000
Hits are given with their value. Hits are enriched below; roughly 14% of the tested compounds scored in any of these assays. Rule as the data show it: active = inhibition above about 30%; inactive = the rest.

Results for O=C(Cc1ccccc1)NCc1noc(-c2ccccc2)n1 ?
USP30 inh: inactive; USP28 block: inactive; USP17 block: inactive; USP8 block: inactive

Results for Cn1c(=O)[nH]c(=O)c2c1nc(NCCCO)n2CC(=O)c1ccccc1 ?
USP30 inh: 40; USP28 block: inactive; USP17 block: inactive; USP8 block: inactive

What do the screens show for `Cc1ccc2c(c1)C(C[C@H]1CN(C(=O)C(C)(C)C)CC[C@H]1CC(=O)O)=NCC2`?
USP30 inh: inactive; USP28 block: inactive; USP17 block: inactive; USP8 block: inactive

Results for Cc1ccc(S(=O)(=O)N[C@@H](CC(C)C)C(=O)N2CCC(C(=O)N[C@@H](Cc3c[nH]c4ccccc34)C(=O)O)CC2)cc1 ?
USP30 inh: inactive; USP28 block: inactive; USP17 block: inactive; USP8 block: inactive

What do the screens show for `CCCNS(=O)(=O)c1ccc2c(c1)c(=O)n(CC(=O)N1CCCCCC1)c(=O)n2C`?
USP30 inh: inactive; USP28 block: inactive; USP17 block: inactive; USP8 block: inactive

What do the screens show for `CCc1cc2c(NCc3ccc(F)cc3)ncnc2s1`?
USP30 inh: inactive; USP28 block: inactive; USP17 block: 32.3; USP8 block: inactive

What do the screens show for `COc1ccccc1CNC(=O)c1nnn(-c2ccc(Cl)cc2)n1`?
USP30 inh: 35; USP28 block: inactive; USP17 block: inactive; USP8 block: inactive

Results for c1ccc(COc2ncnc3scc(-c4ccccc4)c23)cc1 ?
USP30 inh: inactive; USP28 block: 34; USP17 block: inactive; USP8 block: inactive

Results for COc1ccc(-c2nc(C3CC(=O)N(Cc4ccccc4)C3)no2)cc1 (stereo not given) ?
USP30 inh: inactive; USP28 block: inactive; USP17 block: inactive; USP8 block: inactive

What do the screens show for `COc1cccc(F)c1-c1nc(C)c(C(=O)NCc2ccccc2)s1`?
USP30 inh: inactive; USP28 block: inactive; USP17 block: inactive; USP8 block: inactive

Results for CCc1cc(C(=O)c2ccc(OC)cc2)c(NC(=O)CN2CCCCC2)s1 ?
USP30 inh: 73.9; USP28 block: inactive; USP17 block: inactive; USP8 block: inactive

Results for Cc1cccc(C(=O)Nc2c(C)nn(Cc3cccc4ccccc34)c2C)c1 ?
USP30 inh: inactive; USP28 block: 31; USP17 block: inactive; USP8 block: inactive

Results for Cc1noc(NS(=O)(=O)c2ccc(NC(=O)CSc3ccc4ccccc4c3)cc2)c1C ?
USP30 inh: inactive; USP28 block: 35.8; USP17 block: 52.2; USP8 block: 68.0

Results for CSc1ccc(CNC(=O)Cn2c(=O)[nH]c3c(-c4ccccc4)c[nH]c3c2=O)cc1 ?
USP30 inh: inactive; USP28 block: inactive; USP17 block: inactive; USP8 block: 73

What do the screens show for `Cn1c(=O)[nH]c(=O)c2c1nc(NCc1ccco1)n2CCO`?
USP30 inh: inactive; USP28 block: inactive; USP17 block: inactive; USP8 block: inactive

What do the screens show for `O=C(Cn1c(C(F)(F)F)nc2cc3c(cc21)OCCO3)NC1CCCC1`?
USP30 inh: inactive; USP28 block: inactive; USP17 block: 35; USP8 block: inactive

What do the screens show for `Fc1ccccc1CSc1nnc(-c2ccccn2)n1Cc1ccco1`?
USP30 inh: inactive; USP28 block: 32; USP17 block: inactive; USP8 block: inactive

How did Nc1nc(/C=C/c2ccc(Br)cc2)nc(-c2ccccc2O)n1 do in these assays?
USP30 inh: inactive; USP28 block: inactive; USP17 block: inactive; USP8 block: inactive

How did CCCNC(=O)c1oc2ccc3c(c2c1C)C(=O)CC1(CCCC1)O3 do in these assays?
USP30 inh: 39; USP28 block: inactive; USP17 block: inactive; USP8 block: inactive

Results for CCC(C)c1ccc(NC(=O)COc2nc3ccccc3nc2C)cc1 (stereo not given) ?
USP30 inh: inactive; USP28 block: inactive; USP17 block: 47.4; USP8 block: inactive

Results for COc1cccc(CNC(=O)C2CCCN(c3nnc(N4CCCC4=O)s3)C2)c1OC (stereo not given) ?
USP30 inh: inactive; USP28 block: inactive; USP17 block: inactive; USP8 block: inactive

Results for CC1=C[C@H]2N(c3ccc(C)cc31)[C@H](C(=O)C(C)(C)C)[C@@H](C(=O)c1ccccc1)[C@]21C(=O)Nc2ccccc21 ?
USP30 inh: inactive; USP28 block: inactive; USP17 block: 41; USP8 block: 80

How did COc1cccc(CNC(=O)CCc2c(C)nc3c(c(C)nn3-c3ccc(C)cc3)c2C)c1 do in these assays?
USP30 inh: inactive; USP28 block: inactive; USP17 block: inactive; USP8 block: inactive

What do the screens show for `O=C(CCN1C(=O)c2ccccc2S1(=O)=O)Nc1ccccc1C(=O)O`?
USP30 inh: inactive; USP28 block: inactive; USP17 block: inactive; USP8 block: inactive

Results for N#Cc1ccc(OCC(=O)Nc2ccccc2Oc2ccccc2)cc1 ?
USP30 inh: inactive; USP28 block: inactive; USP17 block: inactive; USP8 block: inactive

How did COc1ccc(S(=O)(=O)NC2CC(=O)N(c3ccc(F)cc3)C2)cc1 (stereo not given) do in these assays?
USP30 inh: inactive; USP28 block: inactive; USP17 block: inactive; USP8 block: inactive

Results for O=C(COc1ccccc1)Nc1cnc(-c2ccc(Cl)cc2)nc1 ?
USP30 inh: inactive; USP28 block: inactive; USP17 block: 31; USP8 block: 78

How did N#Cc1ccccc1COc1ncnc2scc(-c3ccccc3)c12 do in these assays?
USP30 inh: inactive; USP28 block: inactive; USP17 block: inactive; USP8 block: inactive

How did COc1ccc(CNC(=O)CN2C(=O)C(C)=C(c3ccc(C)cc3)S2(=O)=O)cc1 do in these assays?
USP30 inh: inactive; USP28 block: 57.5; USP17 block: inactive; USP8 block: inactive

Results for CSc1nc(SCC(N)=O)c2c3c(sc2n1)COC(C)(C)C3 ?
USP30 inh: 44; USP28 block: inactive; USP17 block: 61; USP8 block: inactive

What do the screens show for `CCCC(=O)N1CCC2(CCN2Cc2ccc(F)cc2)C1` (stereo not given)?
USP30 inh: inactive; USP28 block: inactive; USP17 block: inactive; USP8 block: inactive

Results for O=c1[nH]c2cc3c(cc2c(=O)n1Cc1nc(-c2ccc(F)cc2)no1)OCO3 ?
USP30 inh: inactive; USP28 block: inactive; USP17 block: inactive; USP8 block: inactive

What do the screens show for `Cc1nc(-c2ccccn2)sc1C(=O)Nc1ccc(F)cc1`?
USP17 block: inactive; USP8 block: inactive

What do the screens show for `CC(=O)c1sc(NC(=O)/C=C/c2ccccc2)nc1-c1ccccc1`?
USP30 inh: inactive; USP28 block: inactive; USP17 block: 74; USP8 block: inactive

Results for CC1(C)C(O)CCC2(C)C1CCC1(C)C2C(=O)C=C2[C@@H]3C[C@@](C)(C(=O)O)CCC3(C)CC[C@]21C (stereo not given in full) ?
USP30 inh: 49; USP28 block: inactive; USP17 block: 46; USP8 block: inactive

How did Cc1c(S(=O)(=O)N2CCCC2)c(C)n(C)c1C(=O)N1CCc2ccccc21 do in these assays?
USP30 inh: inactive; USP28 block: inactive; USP17 block: inactive; USP8 block: inactive

Results for COc1ccc(NC(=O)c2cnc(N3CCCCC3)nc2C)cc1OC ?
USP30 inh: inactive; USP28 block: 44; USP17 block: inactive; USP8 block: inactive
